# The full ranking holds about 68,000 sequences; the median of “fluorescence intensity (a.u.)” is about 9,100, and the highest 2% start at about 16,000. This excerpt belongs to a sample that is enriched for the highest values.
# Molecular target: OsWRKY34 (Oryza sativa, UniProt Q0JBA9 1-250)
# Test: protein-binding microarray (RPBM); PBS, 2% BSA, 51.3 ng/ul salmon testes DNA, 50 uM zinc acetate, 200 nM TF, 25 C, 1 h; high values mean tight binding
# Details: protein: recombinant; tags: N-terminal polyhistidine and DsRed monomer fusion (pET32a); label: CyDye5-dUTP incorporated in the synthesized complementary strand; 3' TTTTT single-stranded linker to array surface; dsDNA, one strand shown
# In short: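 Binding signal here means per-feature fluorescence intensity in arbitrary units. The values were read on an Axon 4000B scanner after a custom Agilent array, double-stranded by primer extension with Cy5-dUTP, was incubated with 200 nM protein at 25 °C for 1 h in PBS with 2% BSA, salmon testes DNA and 50 µM zinc acetate, then washed. The proteins were transcription factors with an N-terminal polyhistidine tag and DsRed, expressed in E. coli BL21-CodonPlus and purified on Ni–NTA.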
# OsWRKY34, sequence (Q0JBA9 entry or part of it): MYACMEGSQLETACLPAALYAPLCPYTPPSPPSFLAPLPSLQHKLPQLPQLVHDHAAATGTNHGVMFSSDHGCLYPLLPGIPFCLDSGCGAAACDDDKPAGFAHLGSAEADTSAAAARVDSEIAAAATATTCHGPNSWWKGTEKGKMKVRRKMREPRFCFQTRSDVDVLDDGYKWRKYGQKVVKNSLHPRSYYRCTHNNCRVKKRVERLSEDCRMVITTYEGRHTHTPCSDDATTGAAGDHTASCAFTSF
row,Sequence,binding signal
1,TAAGATGTTTTGACTTTGGTCAAAGTCAAACTACTTTGAGCGGAGTCACCTAGTGCAG,13200 fluorescence intensity (a.u.)
2,ACTTTTTTTGGTGACTATGTGTTTCCCTGTGGTGGGCTTCCGGAGTCACCTAGTGCAG,12000 fluorescence intensity (a.u.)
3,TTAGGGGCGGTGGGTGGTTTTCGGCTGGGAAATCGCGGATCGGAGTCACCTAGTGCAG,11500 fluorescence intensity (a.u.)
4,TCATTTGATTTATTGTTAAATATATTTTTATGTATACATACGGAGTCACCTAGTGCAG,8550 fluorescence intensity (a.u.)
5,TTTGGTTGCTTGCCTTCTTTATCGGCAAAATTTGCTATAGCGGAGTCACCTAGTGCAG,8970 fluorescence intensity (a.u.)
6,TGTCAACCCGCGCCTCCGATTTCTCCAGCTTTTCTTTCCCCGGAGTCACCTAGTGCAG,12800 fluorescence intensity (a.u.)
7,TATATATATTTATCACCGGTTTATTTTGGTCTGGTCTTTTCGGAGTCACCTAGTGCAG,13000 fluorescence intensity (a.u.)
8,TTATTGTTTTTATTGTCTTTTTTTCTTTATATTTCCAAAACGGAGTCACCTAGTGCAG,11400 fluorescence intensity (a.u.)
9,ACCCACCACATCGACGCGACCACACTCCACACAAGCCATGCGGAGTCACCTAGTGCAG,10100 fluorescence intensity (a.u.)
10,TCCTCTTGCAATCATTCACTCTCCTTGCTCGATTCTATAACGGAGTCACCTAGTGCAG,11300 fluorescence intensity (a.u.)
11,TTCCTCCGTTTTTTTTATTCCTGCAACTAAAAGGTATTCTCGGAGTCACCTAGTGCAG,8860 fluorescence intensity (a.u.)
12,TTCACGTGTGTTTTGTGTAGTTTTCTACCAGTTTGTTGAACGGAGTCACCTAGTGCAG,8470 fluorescence intensity (a.u.)
13,CCTCCGCTCCTAAATATTTGACACCGCTGACTTTTTAAAACGGAGTCACCTAGTGCAG,11100 fluorescence intensity (a.u.)
14,GTGGCGACTGTTATCCCTAATTTTGCGGACTTGCTCTGATCGGAGTCACCTAGTGCAG,9800 fluorescence intensity (a.u.)
15,GGTGGGTTGGGCCGTGATTTGTATGGACTTTATTTGTAAGCGGAGTCACCTAGTGCAG,19000 fluorescence intensity (a.u.)
16,TTGTCTTCCTTTGTTTCGACTGGTCCAGTTTCGTCCTCTCCGGAGTCACCTAGTGCAG,10300 fluorescence intensity (a.u.)
17,GACTTACTTTATTGTCTACAGTACTTTAAGCACAACTTTTCGGAGTCACCTAGTGCAG,8360 fluorescence intensity (a.u.)
18,CACCTTGACTCAGCGTGGTTGACTCTAGTCAACTTGTCACCGGAGTCACCTAGTGCAG,10400 fluorescence intensity (a.u.)
19,AATCGCCGTTCTAGCTTTTTGGTCTTGGTCTTTTTTTATCCGGAGTCACCTAGTGCAG,21400 fluorescence intensity (a.u.)
20,GAGCGGGGAGGCGGCGGATCTAGGGTTTGGTTGGGTTTTTCGGAGTCACCTAGTGCAG,15300 fluorescence intensity (a.u.)
21,GTATCAGTGTATAAGTTTGAGCACCATTTTTCCATGATCTCGGAGTCACCTAGTGCAG,9200 fluorescence intensity (a.u.)

row,Sequence,binding signal
1,AACATTGATGAGAATTGAAATCATTTCGTTGCTCTAATCTCGGAGTCACCTAGTGCAG,8340 fluorescence intensity (a.u.)
2,GCCTATCCTGCCCTCTCTACTACCACCCTTATCGATCTCTCGGAGTCACCTAGTGCAG,8340 fluorescence intensity (a.u.)
3,AACAAACCAACCTAGGATACTACTGTCAATTTTCACAACCCGGAGTCACCTAGTGCAG,9280 fluorescence intensity (a.u.)
4,AAACTGCCAGCTTTCTGCATCTCTCCGCCCTCATGATGCGCGGAGTCACCTAGTGCAG,9490 fluorescence intensity (a.u.)
5,TTTTTTTTCTGTTAGTACTGTTTTTGGTCCAAACATCTTTCGGAGTCACCTAGTGCAG,8180 fluorescence intensity (a.u.)
6,GGAGTTCGTGGGGACGTTCATCCTCATCTTCTTCGCGACGCGGAGTCACCTAGTGCAG,9260 fluorescence intensity (a.u.)
7,ATTCCGTTAGCATTTGTCCTGCCATGGCCTATTCTGCCAGCGGAGTCACCTAGTGCAG,10400 fluorescence intensity (a.u.)
8,GTCTAGTATAAATCAACGCCACACCACTTGCCTAGTCATCCGGAGTCACCTAGTGCAG,8070 fluorescence intensity (a.u.)
9,TTTTGTTCGCTACTATAGGCCCACACGTCTGTGCCCATGGCGGAGTCACCTAGTGCAG,8660 fluorescence intensity (a.u.)
10,CTGCACATGATTTCAATCTACTATGGACATTCTCACTCTCCGGAGTCACCTAGTGCAG,12100 fluorescence intensity (a.u.)
11,CTCTATACCATACGCCATCTCCATCATCTCTCGATCCATCCGGAGTCACCTAGTGCAG,11300 fluorescence intensity (a.u.)
12,TACGAGCTTCTCCTCCTCCGCTGGTCATCATCCTACCTGTCGGAGTCACCTAGTGCAG,8440 fluorescence intensity (a.u.)
13,GACCAACCAAAACCTCCGATCACCTTGTCCCGTACTGAAACGGAGTCACCTAGTGCAG,11000 fluorescence intensity (a.u.)
14,GCGGGCGGCAGCGCGGTGGGGCGGTGGCGGTGGTGGCGGCCGGAGTCACCTAGTGCAG,9980 fluorescence intensity (a.u.)
15,AGTCAGTGGGTAAATTCTTTAAAAACTCCTATGTTTTTTCCGGAGTCACCTAGTGCAG,9550 fluorescence intensity (a.u.)
16,TCAGCAATCTCTCTTTCTACTAGGGTCTCTTCTACCAGCGCGGAGTCACCTAGTGCAG,8070 fluorescence intensity (a.u.)
17,GACGGTGGCCATTCTAATTCCTCTATTGCAGGGTCTAACTCGGAGTCACCTAGTGCAG,8310 fluorescence intensity (a.u.)
18,ATCCTCATATCGTGTATCCGTATTCGTATCCCCGTATTTGCGGAGTCACCTAGTGCAG,8230 fluorescence intensity (a.u.)
19,TGTGTCATCTTGTCTATGGTAGTTCAGCAATCCTCTGCTTCGGAGTCACCTAGTGCAG,8890 fluorescence intensity (a.u.)
20,CGCTCTCTTGTTGACCACCTCGCGTTGCACTGGGCCAGCCCGGAGTCACCTAGTGCAG,9490 fluorescence intensity (a.u.)
21,CCTAAATGTTTGACTCCGTTGACTTTTTTAAACATGTCTGCGGAGTCACCTAGTGCAG,26100 fluorescence intensity (a.u.)

row,Sequence,binding signal
1,AGTGGTGATCGCCGCGGTTGGGTTTCTTGGATTGGGCTGTCGGAGTCACCTAGTGCAG,8720 fluorescence intensity (a.u.)
2,ATGACGTCCAAAGCTTCACCTTTTTTTTTATATATAAACCCGGAGTCACCTAGTGCAG,8260 fluorescence intensity (a.u.)
3,GATGCGGGTGAGGTGCCGCGCTGTGGGGAGAGAGGGTGGGCGGAGTCACCTAGTGCAG,8560 fluorescence intensity (a.u.)
4,TACATGTCTTAGAGCTACACATCTCTGATTTTTTTTTACACGGAGTCACCTAGTGCAG,8950 fluorescence intensity (a.u.)
5,GGGTGTGTGCGCATGTGTGTTTGTCGTGTATTAAAAAAAACGGAGTCACCTAGTGCAG,9130 fluorescence intensity (a.u.)
6,CAACAACATCATCATCGCTCACATCCGCATCTCCACACAACGGAGTCACCTAGTGCAG,13500 fluorescence intensity (a.u.)
7,ACTTTAGTTTTTTTCCGTTGCAGCACACGGTTTTTTTTAACGGAGTCACCTAGTGCAG,9170 fluorescence intensity (a.u.)
8,CCGCCGCCGTTCCGTTTTTTCTCTCTCGCGCCGCCGCCAGCGGAGTCACCTAGTGCAG,17300 fluorescence intensity (a.u.)
9,TATATATATATATATATATATATATATGTGTGTGTGTGTTCGGAGTCACCTAGTGCAG,14600 fluorescence intensity (a.u.)
10,ATGAAATGTTTGTCATTTCTGGTGGGGCTGTTAGTTAATTCGGAGTCACCTAGTGCAG,9970 fluorescence intensity (a.u.)
11,AATATTTCCCTTTCCAATGTTCAGTCAGCCCATCAGACCGCGGAGTCACCTAGTGCAG,8110 fluorescence intensity (a.u.)
12,CAGGAGGGGTGGGTTGTTGTTCGGTGGTGTGGACCCGTGCCGGAGTCACCTAGTGCAG,17700 fluorescence intensity (a.u.)
13,GTTGGGGAGAAGGGGTGGTAAAATTTCTGGTATTATGGTTCGGAGTCACCTAGTGCAG,11700 fluorescence intensity (a.u.)
14,ACGTGTCCTTCTCTCTTTTTTTCTTTTTCGTTTTCTTCTCCGGAGTCACCTAGTGCAG,8280 fluorescence intensity (a.u.)
15,GTTTCAAAATGTTTGACACCGTTGACTTTTTAGTACGTGTCGGAGTCACCTAGTGCAG,22500 fluorescence intensity (a.u.)
16,GTTTACATGTGTAGATCTAATGATGCGTTCAATCTAGTTTCGGAGTCACCTAGTGCAG,8860 fluorescence intensity (a.u.)
17,GGATTCGGAGGCGGGTGGGAGTGGGAGAGTGAGAGGGGCTCGGAGTCACCTAGTGCAG,16200 fluorescence intensity (a.u.)
18,GTGGCTGCGTGTGGTGGCGTTGCACGGCTCGGGTGGGCTCCGGAGTCACCTAGTGCAG,8660 fluorescence intensity (a.u.)
19,TTCATCTCACGTACTGTTCTTTTGCCTCTCGCTAGCTCGTCGGAGTCACCTAGTGCAG,9220 fluorescence intensity (a.u.)
20,ATATATCCATGCGAACTTCGCTCCAATAGTGAATTTTATCCGGAGTCACCTAGTGCAG,8900 fluorescence intensity (a.u.)
21,CTCCCTGAGTCTAGTCCCGATCCCCACCGTTGACCGAAGTCGGAGTCACCTAGTGCAG,19900 fluorescence intensity (a.u.)

row,Sequence,binding signal
1,AATACTCCCTCCGTTTCGAAATATTTGACGCCGTTGACTTCGGAGTCACCTAGTGCAG,12400 fluorescence intensity (a.u.)
2,AGGATCGAGGAATTCAGTTAAGCAAAAATATTTATACATGCGGAGTCACCTAGTGCAG,47600 fluorescence intensity (a.u.)
3,ACCTCTGTTTTCATGGGCTAGTGGCCCAGTACCTCACTGCCGGAGTCACCTAGTGCAG,8930 fluorescence intensity (a.u.)
4,ACTTTTTAAAACATGTTTGACCGTTCATCTTATTTAAAAACGGAGTCACCTAGTGCAG,8690 fluorescence intensity (a.u.)
5,GGGTGGGAGGGAGGGAGTACATGGTAAGGCCATTCAACAGCGGAGTCACCTAGTGCAG,20200 fluorescence intensity (a.u.)
6,ATCCTGTATCGTCCAGAATGCTTCTTCCATCCTAATCACCCGGAGTCACCTAGTGCAG,9220 fluorescence intensity (a.u.)
7,CCCTCCGTTTCAAAATGTTTGATACCGTTGACTTTTTAGCCGGAGTCACCTAGTGCAG,21200 fluorescence intensity (a.u.)
8,ATCCGAGCATCTCGCCTCGCCCCGCCCCGCCCCGATCGATCGGAGTCACCTAGTGCAG,9480 fluorescence intensity (a.u.)
9,ATTTTTTATGGGTGTTTGGTTAGTGGGTGGGAGTGGGATACGGAGTCACCTAGTGCAG,12000 fluorescence intensity (a.u.)
10,TACATGTTTGACTTTGACTTGGTTTTTGGATATTTCATTTCGGAGTCACCTAGTGCAG,9170 fluorescence intensity (a.u.)
11,GGAGGTGGAGGCGGCGGAGGAGGTGGTGGTGGAGGTGGAGCGGAGTCACCTAGTGCAG,17900 fluorescence intensity (a.u.)
12,TAGTACAATGGGTGCCCTCAACGGAATAAACCGCTATACCCGGAGTCACCTAGTGCAG,37000 fluorescence intensity (a.u.)
13,TGCAGATATTGGCATCGATTGCTCACTTCAGGTGATTTTTCGGAGTCACCTAGTGCAG,8060 fluorescence intensity (a.u.)
14,CAATGCACTGTTCATCTTCAGTAGTTATGTTTTCTCAGTGCGGAGTCACCTAGTGCAG,10400 fluorescence intensity (a.u.)
15,AGGCCTCCACGGCTCCACCTCCTTCCGCTTTCGCCTATCCCGGAGTCACCTAGTGCAG,10000 fluorescence intensity (a.u.)
16,AGCAGTTAACCCACCGTACAACAAAATCAATCAGTTTCTTCGGAGTCACCTAGTGCAG,8270 fluorescence intensity (a.u.)
17,AAACGAATAGTCAAACGTTGATCGAAAAGTCAACGGCGTCCGGAGTCACCTAGTGCAG,19300 fluorescence intensity (a.u.)
18,TCGCCGGCGGAGGAGTTGGTGTGGAGAGGGCGGGGAGATGCGGAGTCACCTAGTGCAG,9560 fluorescence intensity (a.u.)
19,AAGCTAGTCAAACCGTTGACTACCACTGTCTTTGTTGCGCCGGAGTCACCTAGTGCAG,16800 fluorescence intensity (a.u.)
20,CTTCTCCCATGCGCCGCCGCAATCTCATCTCTCTGTTTTTCGGAGTCACCTAGTGCAG,9220 fluorescence intensity (a.u.)
21,CCTTTTCAAGTATTATTGCTGTTTGATTCATCTCTCTTTGCGGAGTCACCTAGTGCAG,9510 fluorescence intensity (a.u.)

# Source: publication PMC7819943, “Rice protein-binding microarrays: a tool to detect cis-acting elements near promoter regions in rice”
